# Experimental data reported in PubChem BioAssay (NCI).
# Compounds without any hit were thinned out: in the full panel of roughly 83,000, 20% have a hit.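 Compound tested at a single concentration for 48 hours in 96-well plates; a percent growth value below 10 was scored as active.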 The source made the active and inactive calls.
# Tested on: HL-60(TB) leukemia
# Experiment: NCI-60 one-dose screen, 48 h (100 = growth as untreated, 0 = no growth, -100 = all killed)
# Details: 10 µM unless noted
row,Compound,growth
1,CC(=O)c1cccc(NC(=O)CCC(=O)NS(=O)(=O)c2ccc(C)cc2)c1,107% (inactive)
2,Nc1nnc(-c2c[nH]c3ccc(F)cc23)c(-c2c[nH]c3ncccc23)n1,63.3% (inactive)
3,C#CCOc1ccc(/C=N/Nc2nc(-c3cc4cc(OC)ccc4oc3=O)cs2)cc1OC,76.1% (inactive)
4,CC(C)CSc1nc(NCCc2c[nH]c3ccccc23)c(C#N)c(-c2ccccc2)n1,60.7% (inactive)
5,COc1ccc(SC2c3cc(OC)ccc3Oc3nc(N)c(C#N)c(N)c32)cc1 (stereo not given),64.7% (inactive)
6,O=C(CSc1nc2ccccc2c(=O)n1-c1ccc(Cl)cc1)Nc1ccc(-c2nc3ccc([N+](=O)[O-])cc3[nH]2)cc1,85.7% (inactive)
7,COc1ccc(NC(=O)CSc2nnc(-c3ccc4nc(-c5ccc(Cl)cc5)[nH]c4c3)o2)cc1,63% (inactive)
8,COc1ccc(NC(=O)[C@H](C)N)cc1C(=O)Nc1cccc(C2CC(=O)c3c(cc(OC)c(OC)c3OC)O2)c1 (stereo not given in full),69.8% (inactive)
9,O=C1N/C(=N\c2nccs2)S/C1=C\c1cccs1,25.1% (inactive)
10,CN1CCN(c2ccc(C(=O)/C=C/c3ccc(OC(F)F)cc3)cc2)CC1,-26.7% (active)
11,Cc1cc2c(cc1Cl)C(=O)/C(=C/c1ccc(F)cc1)O2,101% (inactive)
12,COc1ccc2oc(=O)c(C3(C)NC(=O)c4c(/C=C/C(=O)OC(C)(C)C)cccc4N3)cc2c1 (stereo not given),-5.42% (active)
13,Cc1nc(Nc2ncc(C(=O)Nc3c(C)cccc3Cl)s2)cc(N2CCN(CCCNC(=O)COc3ccc(C4CCC(=O)NC4=O)cc3)CC2)n1 (stereo not given),76.3% (inactive)
14,Cc1ccc(NCC(=O)Nn2c(COc3ccccc3)nc3ccccc3c2=O)cc1,93.9% (inactive)
15,O=C(Nc1ccc(I)cc1F)c1cc(-c2ccc(F)cc2F)ccc1O,-30.4% (active)
16,COC(=O)/C=C/c1cccc2c1C(=O)NC(C)(c1cc3cc4ccccc4cc3oc1=O)N2 (stereo not given),54.7% (inactive)
17,O=C(NO)c1ccc(Cn2ccc3c(NCc4ccccc4)ncnc32)cc1,-16% (active)
18,Cc1ccc(/C=C/c2n(Cc3ccc4ccccc4c3)c3ccccc3[n+]2Cc2ccc3ccccc3c2)cc1,-45.5% (active)
19,CC(=O)Nc1ccc(-c2cn(-c3cccc(C(=O)Nc4cc(C(F)(F)F)cc(C(F)(F)F)c4)c3)nn2)cn1,-60.5% (active)
20,Cn1cc(-c2nc(N)nnc2-c2c[nH]c3ccc(Br)cc23)c2cc(Br)cnc21,-35.8% (active)

row,Compound,growth
1,O=C(O)c1ccc(-c2ccc(/C=N/NC(=O)c3[nH]c4ccc(Br)cc4c3-c3ccccc3)o2)cc1,-18.5% (active)
2,COc1cccc(/C=N/NC(=O)c2ccc3nc(-c4ccc(Cl)cc4)[nH]c3c2)c1O,-43.4% (active)
3,COc1ccc2[nH]c(=O)c(CSc3ccc(Nc4nccc(-c5ccc(Cl)cc5)n4)cc3)cc2c1,86.1% (inactive)
4,O=C1Nc2cc(-c3ccc(NC(=O)c4cccc([N+](=O)[O-])c4)cc3)ccc2/C1=C/c1ccc[nH]1,106% (inactive)
5,COc1ccc2c(c1)C(Sc1ccc(Br)cc1)c1c(nc(N)c(C#N)c1N)O2 (stereo not given),78% (inactive)
6,COc1ccc2c(c1)C(=N/N=C(\C)c1ccc(OC)c(S(N)(=O)=O)c1)C(=O)N2,91.7% (inactive)
7,COCOc1ccc2c(=O)c(C)c(C(=O)N[C@@H](Cc3ccccc3)C(O)C(=O)NCCc3ccc(OC)cc3)oc2c1 (stereo not given in full),102% (inactive)
8,CC(=O)c1cc(C(=O)c2ccc3c(c2)NC(=O)CO3)n2ccc3ccccc3c12,94.7% (inactive)
9,CCCSc1nc(NCCc2c[nH]c3ccccc23)c(C#N)c(-c2ccc(F)cc2)n1,54.2% (inactive)
10,Nc1nnc(CS(=O)(=O)c2ccccc2)s1,105% (inactive)
11,CC(=O)c1c(N)c(C#N)cn1-c1ccc(Cl)cc1Cl,102% (inactive)
12,CC(C)CCSc1nc(NC2CC2)c(C#N)c(-c2ccc(C(C)C)cc2)n1,80.4% (inactive)
13,CC1[C@H]2[C@H](C[C@H]3[C@@H]4CC=C5c6sc(Nc7cccc(Cl)n7)nc6CC[C@]5(C)[C@H]4CC[C@@]32C)O[C@]12CC[C@@H](C)CO2 (stereo not given in full),45.4% (inactive)
14,Cc1cc(N=C2NC(=O)/C(=C/c3cc(C(C)(C)C)c(O)c(C(C)(C)C)c3)S2)n[nH]1,5.2% (active)
15,O=c1[nH]c2ccccc2cc1CSc1ccc(Nc2nccc(-c3ccc4c(c3)OCO4)n2)cc1,97.4% (inactive)
16,CC(C)(C)OC(=O)N1C/C(=C\c2ccc(F)cc2)C(=O)/C(=C/c2ccc(F)cc2)C1,-6.78% (active)
17,O=C(Nc1ccc(OCc2ccc(Cl)cc2)cc1)Nc1ccc(Cl)c(C(F)(F)F)c1,0.65% (active)
18,Cn1cc(-c2nnc(N)nc2-c2c[nH]c3ccccc23)c2cccnc21,13.5% (inactive)
19,Cc1cccc(/C=C/c2ccc(NC(=S)NCCCCN(C)C)cc2)c1,-37.7% (active)
20,O=C(c1ccc(O)cc1)C1[C@H](c2ccc(Br)cc2)[C@@H](c2ccccc2)NC12C(=O)Nc1ccccc12 (stereo not given in full),50.5% (inactive)
